Assay results published in PubChem BioAssay AID1851 (National Center for Advancing Translational Sciences (NCATS), 2009).
Where “and” joins values, the source holds several entries; their conditions need not be identical. Equal entries are not always repeated. Screen size: about 16,000 compounds; about 5,800 (36%) were called active. Another 23% or so got no clear call; they are omitted. Calls follow the shape of the dose curve; as a rule, active = well fitted curve in the direction sought with a large enough effect; inconclusive = small, poorly fitted or top-dose-only effect, or effect the other way; inactive = no such curve, though single readings can be large or run the other way. This is one part of the list. A structure can be active in one record and inactive in another.

Molecular target: Cytochrome P450 2C19 (Homo sapiens) (UniProt P33261)
Sequence (P33261 whole entry, looked up): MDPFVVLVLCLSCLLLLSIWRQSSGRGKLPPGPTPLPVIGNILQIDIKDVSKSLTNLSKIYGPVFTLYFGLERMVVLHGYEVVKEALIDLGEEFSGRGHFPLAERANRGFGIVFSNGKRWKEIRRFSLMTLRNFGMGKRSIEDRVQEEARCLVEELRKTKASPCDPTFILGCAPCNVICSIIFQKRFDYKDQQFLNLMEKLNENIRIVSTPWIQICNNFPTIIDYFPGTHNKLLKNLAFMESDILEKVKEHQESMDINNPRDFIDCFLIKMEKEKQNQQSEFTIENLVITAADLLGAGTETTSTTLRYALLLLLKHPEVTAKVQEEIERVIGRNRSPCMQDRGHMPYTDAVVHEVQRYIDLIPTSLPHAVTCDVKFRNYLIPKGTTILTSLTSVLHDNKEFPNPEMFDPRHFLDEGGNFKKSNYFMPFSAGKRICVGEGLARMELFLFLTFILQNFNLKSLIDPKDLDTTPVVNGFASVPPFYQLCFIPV
Experiment: Cytochrome panel assay with activity outcomes
Details: recombinant CYP, pro-luciferin dealkylation, luminescence, p450-cyp2c19; series mostly up to 57.1 µM
% is scaled to controls: 0 for no effect and ±100 for the full control effect.

Row | Structure (SMILES) | AC50 | activity, negative = inhibition
1 | O=C(O)c1ccccc1Nc1cccc(C(F)(F)F)c1 | inactive | –
2 | CC(=NCCN1CCOCC1)c1c(O)n(Cc2ccccc2)c(=O)[nH]c1=O | inactive | –
3 | CC(=NCc1ccco1)c1c(O)n(-c2ccccc2)c(=O)[nH]c1=O | 10 µM (active) | –
4 | CC(C)(C)NC[C@H](O)c1cc(Cl)c(N)c(Cl)c1 | inactive | –
5 | CCN1C[C@]2(C)CC[C@@H](O)[C@]34[C@@H]5CC6[C@@H](OC)C[C@@](O)([C@H]5[C@@H]6O)[C@@H](C[C@@H]23)[C@H]14 | inactive | –
6 | C[N+](C)(C)[C@H](Cc1c[nH]c(=S)[nH]1)C(=O)O | – | -22.8% [at 11.4 µM] (inactive)
7 | C[C@@H]1Cc2cc3c(cc2C(c2ccc(N)cc2)=NN1)OCO3 | 2 µM (active) | –
8 | COc1ccc(C(=O)OC2C[C@H]3CC[C@@H](C2)N3C)cc1OC (stereo partly specified) | inactive | –
9 | COc1ccc(C(=O)NC2CC3CCCC(C2)N3CC(C)C)cc1OC (stereo unspecified) | inactive | –
10 | C/C(=N\OC(=O)NC(C)C)c1sc(-c2ccc(Cl)cc2)nc1C | 5.01 µM (active) | –
11 | CCCN1CCC[C@@H]2Cc3[nH]ncc3C[C@H]21 | inactive | –
12 | CC[C@]1([C@H]2O[C@@H]([C@@H]3O[C@](O)(CO)[C@@H](C)C[C@H]3C)C[C@H]2C)CC[C@@H]([C@]2(C)CC[C@@]3(C[C@@H](O)[C@@H](C)[C@@H]([C@H](C)[C@H](OC)[C@H](C)C(=O)O)O3)O2)O1 | inactive | –
13 | O=C(CN1CCCCC1)Nc1ccc(Br)cc1C(=O)c1ccccc1Cl | 7.94 µM (active) | –
14 | Cc1nccc2c1[nH]c1ccccc12 | inactive | –
15 | N#CCCCC[N+]12CN3CN(CN(C3)C1)C2 | – | 19.8% [at 11.4 µM] (inactive)
16 | CN(C)C=C1C(=O)N(C2CCCCC2)C(=O)N(C2CCCCC2)C1=O | 20 µM (active) | –
17 | C/C(O)=C(/C#N)C(=O)Nc1cc(Br)ccc1Br | inactive | –
18 | Cc1o[nH]c(=O)c1C[C@H](N)C(=O)O | inactive and 2.51 µM (active) | –
19 | CCC(=O)Nc1ccc(N2CCN(CC)CC2)c(Cl)c1 | inactive | –

Row | Structure (SMILES) | AC50 | activity, negative = inhibition
20 | CNCCc1ccc(O)c(O)c1 | inactive | –
21 | CC(C)(C)C(=O)CP(=O)(O)O | – | 34.5% [at 11.4 µM] (inactive)
22 | CCN(CC)CCO[C@H]1CC[C@@]2(C)C(=CC[C@@H]3[C@H]2CC[C@]2(C)C(=O)CC[C@H]32)C1 | inactive | –
23 | Fc1ccc(C(OCCN2CCN(C/C=C\c3ccccc3)CC2)c2ccc(F)cc2)cc1 | 7.94 µM (active) | –
24 | O=P(c1ccccc1)(c1ccccc1)N1CC2(CC2)CC(O)(c2ccccc2)C1 (stereo unspecified) | inactive | –
25 | c1cnc(N2CC[C@@]3(CCCNC3)C2)nc1 | inactive | –
26 | Cc1cc(NC(=O)CCC(=O)N2CCC3(CC2)OCCO3)no1 | inactive | –
27 | CN(C)CS/C(N)=N/[C@H](O)C(Cl)(Cl)Cl | – | -3.05% [at 11.4 µM] (inactive)
28 | O=c1cc(-c2ccc(O)c(O)c2)oc2cc(O)cc(O)c12 | inactive | –
29 | C[C@@H]1O[C@@H](O[C@H]2C[C@@H](O)[C@@]3(CO)[C@H]4[C@H](O)C[C@]5(C)[C@@H](C6=CC(=O)OC6)CC[C@]5(O)[C@H]4CC[C@@]3(O)C2)[C@@H](O)[C@H](O)[C@H]1O | – | 30.3% [at 11.4 µM] (inactive)
30 | C=CCN1C[C@H](C)N([C@H](c2ccc(C(=O)N(CC)CC)cc2)c2cccc(OC)c2)C[C@H]1C | inactive | –
31 | Cc1ccc(N2C(=O)/C(=C/c3ccc(CN(CCC#N)S(C)(=O)=O)o3)C(=O)NC2=S)cc1C | 10 µM (active) | –
32 | C[C@@]12C(=O)OC(=O)[C@@]1(C)[C@H]1CC[C@@H]2O1 | inactive | –
33 | CCOC(=O)c1[nH]c(C)c(C(=O)N2CCC3(CC2)OCCO3)c1C | 5.01 µM (active) | –
34 | CCC[C@@](C)(COC(N)=O)COC(=O)NC(C)C | inactive | –
35 | CNC[C@H](O)c1ccc(O)c(OC)c1 | inactive | –
36 | Cc1nc2ccccc2cc1C[N+]12CN3CN(CN(C3)C1)C2 | – | -23.7% [at 11.4 µM] (inactive)
37 | CC1=C(CC[C@H](C)CO)O[C@@H]2C[C@@H]3[C@H]4CC[C@H]5C[C@@H](O)CC[C@]5(C)[C@@H]4CC(=O)[C@@]3(C)[C@@H]12 | – | -3.33% [at 11.4 µM] (inactive)
38 | CN1[C@@H]2CC[C@H]1CC(O[C@@H](c1ccccc1)c1ccccc1N)C2 (stereo partly specified) | inactive | –

Row | Structure (SMILES) | AC50 | activity, negative = inhibition
39 | CCCCN1C(=O)C(C2c3ccccc3C(=O)N2Cc2ccccc2)C(=O)NC1=S (stereo unspecified) | 25.1 µM (active) | –
40 | C[C@]12CC[C@H](O)C[C@@H]1CC[C@H]1[C@H]2CC[C@]2(C)C(=O)CC[C@@H]12 | inactive | –
41 | COc1ccc(CNC(=O)/C=C\c2ccc3[nH]cc(CCN(C)C)c3c2)cc1 | inactive | –
42 | CCN(CC)C1=NC(=[N+](CC)CC)c2ccccc21 | inactive | –
43 | NN=C(N)N | inactive | –
44 | C=C1CC[C@H](O)C/C1=C/C=C1\CCC[C@]2(C)[C@H]1CC[C@H]2[C@@H](C)CCCC(C)C | inactive | –
45 | O=C(C[C@H](c1ccccc1)c1c(O)c2ccccc2oc1=O)c1ccccc1 | – | -17.3% [at 11.4 µM] (inactive)
46 | CC(=O)c1c(O)c(C)c(O)c(Cc2c(O)c3c(c(C(=O)/C=C\c4ccccc4)c2O)OC(C)(C)C=C3)c1O | inactive | –
47 | c1ccc2c(c1)[I+]c1ccccc1-2 | 501 nM (active) and 63.1 nM (active) | –
48 | CN1C(=O)c2ccccc2Sc2ccc(C(=O)N3CCC4(CC3)OCCO4)cc21 | inactive | –
49 | CNC[C@H](O)c1ccc(OC(=O)C(C)(C)C)c(OC(=O)C(C)(C)C)c1 | – | 40.4% [at 25.6 µM] (inactive)
50 | C[C@H](N)Cc1c[nH]c2ccc(OCc3cccs3)cc12 | inactive | –
51 | Cc1cc(OCc2ccc([N+](=O)[O-])cc2)c2c3c(c(=O)oc2c1)CCCC3 | 0.708 µM (active) | –
52 | CC[C@H](C(=O)[C@H](C)[C@H](O)[C@H](C)CCc1ccc(C)c(O)c1C(=O)O)[C@H]1O[C@](CC)([C@@H]2CC[C@@](O)(CC)[C@H](C)O2)C[C@H]1C | inactive | –
53 | CN(C(=O)Cc1ccc(Cl)c(Cl)c1)[C@@H](CN1CCCC1)c1cccc(OCC(=O)O)c1 | inactive | –
54 | CN(C)CCOC(=O)COc1ccc(Cl)cc1 | inactive | –
55 | CCOC(=O)Cn1cc(C(=O)c2ccccc2F)c2ccccc21 | 3.55 µM (active) | –
56 | c1cc(CCN2CCCCC2)ccn1 | – | 9.84% [at 11.4 µM] (inactive)
